From PubChem
An excerpt weighted towards active compounds, which were near 2.2% of everything screened.
GASC-1 inh: inhibitors of GASC-1 histone demethylase, primary screen, biochemical, fluorescence, DELFIA europium | Lysine-specific demethylase 4C (Homo sapiens), Q9H3R0 | GST-JMJD2C(1-420) H3K9me3 demethylation | inhibition, % at 2.35 µM | 330,000 compounds, 0.069% hits | AID 2099, 2009;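 active = more than half of a compound's replicate wells show inhibition beyond 50%, single wells judged on their own value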;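 note: signal counts dimethyl H3K9 product captured on neutravidin plate; 0% = median of DMSO wells and 100% = 0.3 times that DMSO median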
Target sequence (Q9H3R0 1-420 limits assumed): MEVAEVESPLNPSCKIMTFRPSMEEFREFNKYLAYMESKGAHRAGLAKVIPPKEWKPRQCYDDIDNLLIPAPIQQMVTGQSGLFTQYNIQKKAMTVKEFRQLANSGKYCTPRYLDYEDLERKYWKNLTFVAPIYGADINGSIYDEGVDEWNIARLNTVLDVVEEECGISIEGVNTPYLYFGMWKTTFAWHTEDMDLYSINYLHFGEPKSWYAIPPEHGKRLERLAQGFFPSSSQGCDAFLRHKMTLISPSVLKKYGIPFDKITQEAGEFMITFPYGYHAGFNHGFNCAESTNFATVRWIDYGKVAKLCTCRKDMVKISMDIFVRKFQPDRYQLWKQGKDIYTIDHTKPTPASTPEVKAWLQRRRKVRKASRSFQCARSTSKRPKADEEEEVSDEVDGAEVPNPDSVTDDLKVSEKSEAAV
V-ATPase pHluor: regulators of yeast V-ATPase proton pumping, primary screen, pHLuorin cytosolic pH fluorescence; 350,000 compounds, 0.37% hits; S. cerevisiae; response, % at 10 µM; in the data active = response mostly above about 7.3%, no sharp cut-off; inactive = mostly below about 5.4%; note: actives read high
VLA-4 inh: inhibition in human VLA-4 binding assay, primary screen, VLA-4 allosteric modulator project, MLPCN library, flow cytometry, VLA-4 expressing cells; Integrin alpha-4 (Homo sapiens), P13612; ligand binding flow cytometry; inhibition, % (about 7 µM as worked out from the volumes in the protocol); 330,000 compounds, 0.2% hits; AID 2557, 2010; in the data active = inhibition above about 50%
HTR2A ag: mouse Htr2a agonists via beta-arrestin recruitment, primary screen, cell-based, luminescence. 5-hydroxytryptamine receptor 2A (Mus musculus), P35363. activation, % at 7.6 µM. CHO-K1 mHTR2A beta-arrestin complementation; percent of 30 µM serotonin response. 360,000 compounds, 0.66% hits;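 active = activation above a run cutoff, the mean activation of all tested compounds plus 3 SD, cut at about 14% in these data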;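 note: 0% = plate median of compound wells and 100% = 30 µM serotonin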
Granule exo inh: LAMP-1 surface exposure blockers, TALL-104 cells – cell-based, flow cytometry, MLPCN library, primary screen; 360,000 compounds, 0.66% hits; TALL-104 LAMP-1 surface exposure; cells stimulated with thapsigargin and PMA; inhibition, % at 10 µM; AID 651702, 2012;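 active = inhibition above about 55%, limit read from the data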
MEX-5 binding: MEX-5 zinc finger RNA-binding disruptors – biochemical, C. elegans, fluorescence polarization, MLPCN library, primary screen; MEX-5/FITC-TCR2 RNA binding; hits give low values; activity score (negative = inhibition of binding), % at 10 µM; 300,000 compounds, 0.38% hits; Zinc finger protein mex-5 (Caenorhabditis elegans), Q9XUB2;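 active = inhibition past about -25% in most replicates, and total fluorescence under double the plate's negative control median, limit read from the data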;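 note: 0% = DMSO and -100% = 5 µM competing unlabeled TCR2 RNA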
VLA-4 mod pick: retest of VLA-4 allosteric modulators, confirmation, cell-based, cherry-picked plates, U937, HUTS-21 LIBS antibody. shares compounds with VLA-4 inh. U937 cells, HUTS-21 LIBS mAb binding, flow cytometry; LDV ligand present at threefold Kd. inhibition, % at 6.7 µM. 1,300 compounds, 2% hits. AID 2813, 2010; in the data active = inhibition above about 40%;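 note: 0% = ligand without compound and 100% = no ligand background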
An asterisk follows results filed as active; · = no result given.

SMILES | GASC-1 inh | V-ATPase pHluor | VLA-4 inh | HTR2A ag | Granule exo inh | MEX-5 binding | VLA-4 mod pick
C=CCn1cc(CN2CCC(C(=O)Nc3cccc(-c4cccc(Cl)c4)c3)CC2)c(C)n1 | 2 | 2 | 18 | -3 | 36 | 4 | ·
CC(C)[C@H](NC(=O)c1ccccc1)C(=O)Nc1ccc2c(c1)OCO2 | · | -1 | -9 | 7 | -1 | · | ·
Cn1c(NC(=O)c2ccc(C(C)(C)C)cc2)cc(=O)n(C)c1=O | 6 | -1 | 53* | 0 | -1 | · | 4
Cc1ccc(C)c(CC(=O)N2CCCC(c3cc(C(=O)NCc4cccnc4)no3)C2)c1 (centres undefined) | · | · | · | -7 | -2 | · | ·
Cc1ccc(NC(=O)CN(c2ccc(C)cc2)S(=O)(=O)c2cccc3nonc23)cc1 | -9 | 2 | 27 | -8 | -4 | · | 0
CCOC(=O)[C@H]1[C@H]2COc3cc(OC)ccc3[C@@H]2N2C(=O)N(c3cccc(Cl)c3)C(=O)[C@@]12C | 0 | 2 | 15 | 3 | 0 | -5 | ·
CC(=O)Nc1ccc(/C=C(\C#N)C(N)=O)cc1 | -3 | 1 | -1 | 3 | 13 | 0 | 0
CCN(CC(=O)NCc1cccs1)C(=O)c1ccc(-c2cccc(C(F)(F)F)c2)o1 | -5 | -1 | 53* | -5 | 7 | 0 | 4
CCC(=O)Nc1sc2c(c1C(N)=O)CCN(Cc1ccccc1)C2 | -2 | 0 | -20 | -3 | -4 | -8 | ·
NS(=O)(=O)c1ccc(CNC(=O)C(Cc2ccccc2)NS(=O)(=O)c2ccccc2F)cc1 (centres undefined) | -2 | 1 | 43 | 1 | 19 | 2 | -9
Cc1nnc(NC(=O)CSc2nccn2Cc2ccccc2)s1 | 1 | 2 | 3 | 8 | -3 | 1 | ·
CCCCNC(=O)/C(C#N)=C/c1ccc(C(=O)OC)cc1 | 16 | 0 | 4 | 3 | -1 | 0 | 21
CCOC(=O)c1c(C)nc2sc3c(=O)n(-c4ccc(C)cc4)cnc3c2c1-c1ccc(OC)cc1 | 5 | 7 | 94* | 0 | 1 | 0 | 11
CN(CC(=O)Nc1ccccc1C(F)(F)F)C(=O)C1=COCCO1 | -4 | -2 | 12 | -2 | -2 | -1 | ·
O=C1CCCc2ccccc2N1Cc1ccc(F)cc1 | -3 | 5 | 52* | 12 | 3 | 0 | 1
CC(=O)Nc1ccc2c(c1)ncn2-c1ccccc1 | 2 | 1 | -1 | 1 | -7 | 1 | ·
Cn1c(=O)c2cc(NC(=O)Nc3cccnc3)ccc2n1-c1ccc(C(C)(C)C)cc1 | · | · | · | -5 | -2 | · | ·
CCCC(=O)Nc1ccc2c(c1)nc1n2CCOC1 | 12 | 14 | 2 | 4 | 9 | 2 | ·
Cc1cc(Nc2ccc(Cl)cc2)nc(-c2ccccc2O)n1 | 2 | 1 | 1 | -10 | 1 | -1 | ·
CC(OC(=O)CCN1C(=O)C2CC=CCC2C1=O)C(=O)c1ccc(F)cc1 (centres undefined) | · | -2 | 23 | 11 | 8 | · | ·
COC1=CC(=O)C[C@@H](C)[C@]12Oc1c(Cl)c(OC)cc(OC)c1C2=O | -7 | -7 | 54* | 4 | -2 | 2 | 7
COCCNC(=O)/C(C#N)=C/c1cc(Br)c(O)c(OC)c1 | 2 | 4 | -12 | -3 | -2 | 4 | 1
OCCC1CN(Cc2cnc(-c3ccccc3)s2)CCN1C1CCCC1 (centres undefined) | -9 | 2 | 43 | -6 | 27 | -1 | 4
Cc1ccc(OCC(=O)Nc2ccc(NC(=O)c3ccccc3)c(C)c2)cc1 | -3 | -2 | 0 | 3 | 2 | · | ·
O=C(Nc1ccc(Br)cc1)Nc1ccccc1Cl | 3 | 2 | 6 | 2 | 12 | 0 | 0
SMILES | GASC-1 inh | V-ATPase pHluor | VLA-4 inh | HTR2A ag | Granule exo inh | MEX-5 binding | VLA-4 mod pick
CN(CC(=O)Nc1ccccc1Cl)C(=O)COC(=O)c1ccc([N+](=O)[O-])s1 | -2 | 0 | -8 | 4 | 0 | · | ·
O=C(COC(=O)c1ccc(Cl)cc1)NCC1CCCCC1 | -16 | 5 | 1 | 3 | -10 | · | -5
Cc1noc(C)c1CSCC(=O)Nc1nc2ccc(S(C)(=O)=O)cc2s1 | -5 | 0 | 50* | -1 | 1 | -3 | 0
O=C(CNc1ccccc1)N/N=C/c1c(O)ccc2ccccc12 | 8 | 9 | 50* | -5 | 5 | -1 | -3
Cc1nn(C)c(C)c1S(=O)(=O)N(CC(=O)Nc1ccc2c(c1)OCO2)c1ccc(C(C)C)cc1 | 7 | -1 | -12 | -2 | 1 | · | -2
CC1=C(C(=O)OCC2CCCO2)C(c2ccncc2)C2=C(CCCC2=O)N1 (centres undefined) | 7 | -4 | 92* | 0 | 0 | 1 | 1
Nc1c(C(=O)Nc2ccccc2)sc2nc3c(c(-c4ccco4)c12)CCC3 | 6 | -7 | -4 | 8 | 3 | -5 | ·
COC(=O)[C@@H]1[C@@H](C#N)C2(c3ccccc3-c3ccccc32)N(c2ccc(Cl)cc2)N1C#N | 1 | 0 | 58* | 4 | 9 | 2 | 39
NS(=O)(=O)c1cccc(NC(=O)COC(=O)COc2ccc3ccccc3c2)c1 | 7 | -1 | 14 | 1 | -2 | 4 | ·
Cc1cc(C)nc(-n2ncc3c2CC(C)CC3=O)n1 (centres undefined) | -13 | 2 | -8 | 0 | 1 | -1 | 11
O=C1OC(COCC#Cc2ccccc2)CN1c1ccccc1 (centres undefined) | · | -1 | · | -7 | -1 | · | ·
CC(C)[C@H]1C(=O)Nc2ccccc2N1C(=O)N[C@@H](Cc1ccccc1)C(=O)N[C@@H](Cc1ccccc1)C(=O)O | 3 | 1 | -20 | 4 | -2 | 2 | ·
COc1ccc(Nc2nc(-c3ccccc3)nc3ccccc23)cc1S(=O)(=O)N1CCOCC1 | -7 | -1 | 5 | 3 | -5 | 3 | ·
O=C1CNC(=S)N1CCc1ccc(O)c(O)c1 | 12 | -2 | -5 | 1 | -1 | -30* | ·
COc1ccc(CNC(=O)CSc2nnnn2Cc2ccccc2)cc1 | 52* | -1 | -10 | 1 | 0 | 2 | ·
